Measurements taken from PubChem BioAssay AID1878 (Sanford-Burnham Center for Chemical Genomics, 2009).
Hit rate of the full screen: of about 1,000 compounds, about 200 (20%) were called active. Cut-off read from the data, not from the text of the source: active = inhibition above about 55%; inactive = the rest. These entries were drawn from the full list. Measured potencies and affinities stand elsewhere.

molecular target: Dual specificity protein phosphatase 3 (Homo sapiens) (UniProt P51452); assay: VHR1 phosphatase inhibitors, biochemical (AID 1878); conditions: recombinant VHR phosphatase, fluorogenic substrate; at 13.3 µM; stronger effect = higher value
Sequence (P51452 whole entry, looked up): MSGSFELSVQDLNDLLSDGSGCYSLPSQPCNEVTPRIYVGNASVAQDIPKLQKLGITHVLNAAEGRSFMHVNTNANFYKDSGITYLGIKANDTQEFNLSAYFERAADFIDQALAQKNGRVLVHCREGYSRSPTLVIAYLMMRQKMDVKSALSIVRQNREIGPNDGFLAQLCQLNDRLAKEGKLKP

SMILES | inhibition
O=C(CSc1nc(-c2ccccc2)nc2c1Cc1ccccc1O2)Nc1ccc(C(=O)O)cc1 | 98.8% (active)
COc1cccc(CNC(=O)CCNS(=O)(=O)c2ccc3c(c2)oc(=O)n3C)c1 | -4.6% (inactive)
CCCC(NC(=O)Cc1c(C)c2cc3c(C)c(C)oc3c(C)c2oc1=O)C(=O)N[C@@H](Cc1ccccc1)C(=O)O (stereo not given in full) | 68.8% (active)
COc1cccc(-c2cc(C(=O)N3CCc4ccccc4C3)[nH]n2)c1 | 6.6% (inactive)
CN(C)c1ccc(NC(=O)CSc2nnc(C3CCCCC3)n2N)cc1 | -7.6% (inactive)
CC1CCCCN1C(=O)CCC(=O)Nc1nnc(C2CCCCC2)s1 (stereo not given) | -7.6% (inactive)
COc1ccc(Br)cc1S(=O)(=O)N1CCCc2ccccc21 | -6.5% (inactive)
CC(C)Cn1c(=O)c2ccccc2n2c(CCC(=O)NC3CCN(Cc4ccccc4)CC3)nnc12 | 17.9% (inactive)
COC(=O)C1CCN(Cc2c(C(=O)N3C[C@@H](C)O[C@@H](C)C3)nc3ccc(Cl)cn23)CC1 | 19% (inactive)
NC(=O)C(c1ccccc1)c1ccc(C(=O)c2ccccc2)cc1 (stereo not given) | -3.2% (inactive)
CN(C(=O)COC(=O)c1cc(-c2ccco2)nc2ccccc12)C1CCS(=O)(=O)C1 (stereo not given) | 98.4% (active)
O=C(CCC1CCN(Cc2ccc(Cl)cc2)CC1)NC1CC1 | -8.1% (inactive)
Cc1ccc(-n2nc3c(=O)n(CCCC(=O)NCc4ccco4)nc(C)c3c2C)cc1 | -4.7% (inactive)
CC1CCCN(CCCNC(=O)C2CCN(S(=O)(=O)N3CCC4(CC3)OCCO4)CC2)C1 (stereo not given) | 2.1% (inactive)
Cn1c(SCC(=O)Nc2ccc(N3CCOCC3)cc2)nnc1-c1ccco1 | 1% (inactive)
O=C(NCCc1ccc(Cl)cc1)c1ccc2nccnc2c1 | 6.7% (inactive)
Cc1ccc(S(=O)(=O)N(C)C)cc1NC(=O)COC(=O)/C=C/c1cnc2ccccc2n1 | 10.1% (inactive)
COc1ccc(/C=C/C(=O)NC(=S)Nc2cc([N+](=O)[O-])ccc2O)cc1OC | 95.7% (active)
CC(C)(C)SC(=O)C[C@@H]1NS(=O)(=O)OC2CCCCC21 (stereo not given in full) | 24.7% (inactive)
Cc1cc(C)c(S(=O)(=O)NCC2CCC(C(=O)NCCCN3CCC(C)CC3)CC2)c(C)c1 (stereo not given) | -3.9% (inactive)
FC(F)(F)c1cccc(NC(=S)N2CCCC2)c1 | 12% (inactive)
Cc1nc2ccccc2c(=O)n1NC(=O)c1ccccc1 | -2% (inactive)
CCN(CC)CCNC(=O)CCN1N=C(c2ccccc2)CCC1=O | 2.7% (inactive)

SMILES | inhibition
Cc1cc(C)cc(NS(=O)(=O)c2ccc(-c3cnc(C4CC4)o3)cc2)c1 | 13% (inactive)
COc1ccc(CCNC(=O)CCNC(=O)N2CC(=O)Nc3ccccc32)cc1OC | -7.1% (inactive)
CS(=O)(=O)C1=NSC2=NC(=O)/C(=C\c3cccn3-c3ccc(Cl)cc3)C(=N)N21 | 86.4% (active)
COc1ccc(NCCC(O)c2ccc(Cl)cc2)cc1 (stereo not given) | -2% (inactive)
CCC(=O)NC1=C(Nc2ccc(N)cc2)C(=O)c2ccccc2C1=O | -7.2% (inactive)
O=C(CCCC(=O)N(CC(=O)NC1CCCC1)c1cccc(F)c1)Nc1ccccn1 | -10.4% (inactive)
CCC1CCCCN1CCCNC(=O)CN1C(=O)COc2ccc(S(=O)(=O)N3CCOCC3)cc21 (stereo not given) | 1.2% (inactive)
CC(C)Oc1ccc(C(=O)Nc2ccc(S(=O)(=O)N3CCN(C)CC3)cc2)cc1 | -10.6% (inactive)
N#Cc1c(-c2cccs2)nc(SCC(=O)c2ccc(Br)cc2)[nH]c1=O | 95.4% (active)
CC(=O)Nc1ccc(N2C(=O)CSC2c2cccc(Br)c2)cc1 (stereo not given) | 1.4% (inactive)
CCc1nnc(NC(=O)CCNC(=O)c2ccco2)s1 | -5.4% (inactive)
O=C(Nc1ccnn1C1CCN(C2CCCC2)CC1)c1ccccc1 | -11.4% (inactive)
CC(=O)NCCC(=O)N(C)CC1CCN(CCc2cccc(C(F)(F)F)c2)CC1 | -21.4% (inactive)
CCc1ccccc1S(=O)(=O)c1c(C)cc(C)nc1Cl | -1.3% (inactive)
CCCC(=O)Nc1c(-c2ccc(C)cc2)c(=O)c2ccccc2n1C | 2.1% (inactive)
Cn1c(CNC(=O)CCNC(=O)c2cccc(Br)c2)cc(=O)n(C)c1=O | -19.2% (inactive)
O=C(O)c1ccc(-n2cccc2/C=C2/SC(=O)N(CC(=O)N3CCCC3)C2=O)cc1 | 96.8% (active)
CCC1CCCCN1CCCNC(=O)c1cn(C)c2ccc(S(=O)(=O)N3CCOCC3)cc2c1=O (stereo not given) | -9.8% (inactive)
CCN(CC)CCCNC(=O)c1cn(C)c2ccc(S(=O)(=O)N(C)C3CCCCC3)cc2c1=O | -8.9% (inactive)
COc1cc(CNc2ccc(N3CCN(C(C)=O)CC3)cc2)ccc1OCc1ccc(F)cc1 | -8.4% (inactive)
COc1ccc(-n2nc(C(=O)NCC3CCCO3)c3ccccc3c2=O)cc1 (stereo not given) | -4% (inactive)
COc1cc(NC(=O)CSc2ncnc3sc4c(c23)CCCC4)c(C(=O)O)cc1OC | 55.5% (active)
S=c1nc(NCc2cccc(Cl)c2)c2ccccc2[nH]1 | 6.3% (inactive)

SMILES | inhibition
C/C(=N\NC(=O)C(=O)Nc1ccc(C)c(Cl)c1)c1ccncc1 | 91.6% (active)
CC(C(=O)Nc1cccc(S(=O)(=O)N2CCOCC2)c1)N1CCN(C)CC1 (stereo not given) | -1.7% (inactive)
CCC(=O)Nc1c(-c2ccc(Cl)cc2)c(=O)c2ccccc2n1C | -1.5% (inactive)
CCN1CCN(Cc2nnc(-c3ccc(C)cc3)o2)CC1 | -3.3% (inactive)
Nc1cc(=O)[nH]c(SCCSc2ccc(F)cc2)n1 | -2.2% (inactive)
COc1cccc(-c2nc(CS(=O)(=O)CC(=O)N3CCCCC3)c(C)o2)c1 | -1% (inactive)
CC(=O)OC1CC2(C)/C(=N\O)CCC2C2CCc3cc(O)ccc3C12 (stereo not given) | -5.1% (inactive)
O=C(O)CN1C(=O)/C(=C2\C(=O)N(Cc3ccccc3Cl)c3ccccc32)SC1=S | 96.7% (active)
CCOC(=O)c1sc2nc(C)nc(NCc3ccc(Cl)cc3)c2c1C | 0.5% (inactive)
CN(C)C(CNC1CC(C)(C)NC(C)(C)C1)c1cccc(F)c1 (stereo not given) | 12.5% (inactive)
C=CCN1C(=O)C2(OCCO2)c2cc(C)ccc21 | -6.3% (inactive)
COc1ccc(CN2C(=O)c3cccnc3C2=O)cc1S(=O)(=O)NC1CCCCC1 | -2.5% (inactive)
N#Cc1c(N2CCCC2)nc(N)c2c(N)nc(N3CCCC3)cc12 | 78.3% (active)
Cc1nn(CC(=O)NCCCN2CCCCC2C)c(=O)c2cccn12 (stereo not given) | -5.4% (inactive)
COCCCNC(=O)Cn1cc(/C=C(\C#N)C(=O)NC2CC2)c2ccccc21 | -8.8% (inactive)
CCC(C)Nc1nc2ccccc2n2c(C)nnc12 (stereo not given) | 26.9% (inactive)
Cc1ccc(S(=O)(=O)N(C)C)cc1NC(=O)CN1CCCC1 | -0.5% (inactive)
COc1ccccc1N(CC(O)CN1CCC(C)CC1)S(=O)(=O)c1ccccc1 (stereo not given) | -7.2% (inactive)
O=C(Nc1cccc(-n2cnnn2)c1)c1ccc(Cl)cc1Cl | 3.8% (inactive)
COCCN(CC1CCCN(C2Cc3ccccc3C2)C1)C(=O)CSC (stereo not given) | -11.6% (inactive)
CN(C)c1nc(N(C)C)nc(N(C#N)Cc2ccc(Cl)cc2)n1 | 2% (inactive)
CC(=O)c1ccc(OCC(=O)N2CCCC(Nc3ccc(C)c(C)c3)C2)cc1 (stereo not given) | 3.2% (inactive)
CC(NC(=O)COc1ccc(/C=N/NC(=O)CO)cc1)c1ccccc1 (stereo not given) | 1.2% (inactive)

SMILES | inhibition
Cc1nn(C)c(C)c1CCC(=O)N1CCCC(N2CCN(c3ccc(F)cc3)CC2)C1 (stereo not given) | -3.3% (inactive)
O=C(O)C1Nc2c(O)cc(Cl)c([N+](=O)[O-])c2C2C=CCC12 (stereo not given) | 92.7% (active)
CCOc1ccc(CNC(=O)C(=O)c2cn(CC(=O)N3CCOCC3)c3ccccc23)cc1OC | -5.3% (inactive)
CC1CCN(Cc2nnnn2CCCC(=O)N(C)C(C)c2ccccn2)CC1 (stereo not given) | 7.9% (inactive)
O=C(C1CCN(S(=O)(=O)c2cccs2)CC1)N1CCc2ccccc2C1 | -7.4% (inactive)
Cc1ccc(CNc2ccc(N3CCOCC3)c(Cl)c2)cc1 | 8% (inactive)
CC(C)(C)c1ccc2c(c1)OC(C(=O)N/N=C\c1ccc[nH]1)CO2 (stereo not given) | 6.8% (inactive)
CNC1(C(N)=O)CCNCC1 | -8.1% (inactive)
COc1ccc(/C=N/NC(=O)c2[nH]c3ccc(C)cc3c2-c2ccccc2)c(C(=O)O)c1OC | 6.7% (inactive)
CSCCNC(=O)c1ccc2nc(Cc3ccccc3F)oc2c1 | -8.6% (inactive)
NC(=S)N=Nc1ccc(NN=C(N)N)cc1 | 40.2% (inactive)
CCC1CCCCN1CCCNC(=O)Cn1ncn2nc(-c3ccc(OC)cc3)cc2c1=O (stereo not given) | -4% (inactive)
Nc1c2c(nc3c1CCCC3)CCCC2 (tested in a mixture with another compound) | -12.1% (inactive)
CCOC(=O)CCNC(=O)N1CCC(CCC(=O)NCc2ccc(F)cc2)CC1 | -0.1% (inactive)
O=C(CSc1ccc2ccccc2n1)Nc1nsc(-c2ccc(Cl)cc2)n1 | 80% (active)
Oc1ccc(/C=N/Nc2ncc(Cl)cc2Cl)cc1 | 14.3% (inactive)
Cn1c(=O)c(=O)n(C)c2cc(N3CCOCC3)c(NS(=O)(=O)c3ccc(F)c(Cl)c3)cc21 | -2.4% (inactive)
Oc1ccc(N2CCN(Cc3nc4ccccc4[nH]3)CC2)cc1 | -15.2% (inactive)
Cc1ccc(CNCc2ccco2)cc1 | -2.3% (inactive)
Cc1ccc(NC(=O)NN2CCN(C)CC2)cc1C | -0.5% (inactive)
C/C(N)=C(/C#N)C(=O)COC(=O)c1cc(-c2ccc(Br)cc2)nc2ccccc12 | -2.7% (inactive)
